These results are taken from PubChem BioAssay (Tox21).

Molecules are shown by their SMILES. Unmarked numbers belong to inactive results. Results filed as inconclusive are left out. Activity calls are given as the source filed them. Unless noted, calls follow the shape of the full dose curve.

Assay [1] in a line: Nuclear factor erythroid 2-related factor 2/antioxidant responsive element (Nrf2/ARE) small molecule agonists: qHTS cell viability counter screen in human keratinocytes (AID 1919968; active = well fitted curve in the direction sought with a large enough effect in the repeat runs; an effect the other way counts as inactive or inconclusive; also: nearly all actives have a fitted effect of over 55% in size). A digest of the protocol: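 Cells of the KeratinoSens line were plated at 1,500 per well and left for 5 h before compound transfer from DMSO stocks. After a 23 h incubation (37 C, 5% CO2), CellTiter-Fluor was added. Signal was taken as fluorescence intensity 1 h later.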
For orientation: qHTS replaces the single test concentration by a dilution series.

A short description of assay [2]: Nuclear factor erythroid 2-related factor 2/antioxidant responsive element (Nrf2/ARE) small molecule agonists: luciferase reporter gene qHTS assay in human keratinocytes (AID 1919969). Also: nearly all actives have a fitted effect of over 35% in size. Also: potency is read from the fitted curve at half-maximal effect. In general terms: Reporter assays use an easily measured gene product as a stand-in for the process of interest.
Assay [3] addresses Gonadotropin-releasing hormone receptor (Homo sapiens) (UniProt P30968). As to the kind of experiment: Human gonadotropin-releasing hormone receptor (GnRHR) small molecule agonists, calcium flux assay in GnRHR-HEK293 cells (AID 1920063). Also: nearly all actives have a fitted effect of over 35% in size. A digest of the protocol: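 Compounds dissolved in DMSO are pin-transferred onto dye-loaded GnRHR-HEK293 cells, which were seeded 18 h before at 37 C/5% CO2. Calcium signal is read as fluorescence intensity at 1 s intervals for 3 min.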
On the technique in general: A change in cytosolic calcium serves as a functional read-out for many receptors and channels.

Assay [4] concerns the target KiSS-1 receptor (Homo sapiens) (UniProt Q969F8). In words: Human kisspeptin (KISS1R) small molecule agonists, calcium flux assay in KISS1R-HEK293 cells (AID 1920064; active = well fitted curve in the direction sought with a large enough effect in the repeat runs; an effect the other way counts as inactive or inconclusive). A digest of the protocol: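 Cell line: HEK293, stable human KISS1R. Dye loading 1 h at 37 C after 18 h culture. Read: kinetic fluorescence, 480/540 nm, 3 min at 1 s intervals.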
Assay [5] can be described thus: G protein-coupled receptor (GPCR) small molecule agonists, calcium flux assay: HEK293 wild type cell line counter screen (AID 1920065). A digest of the protocol:
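Tox21 10K compounds, 15 concentrations each in triplicate, pin-transferred in DMSO onto dye-loaded cells; kinetic read at 480/540 nm for 3 min, 1 s intervals.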

The nature of assay [6]: p53 small molecule agonists, cell-based qHTS assay with human liver microsomes (AID 1963577). The method, boiled down: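 Fluorescence of the beta-lactamase reporter in p53RE-bla cells, detected with LiveBLAzer substrate (2 h, room temperature, dark), served as the read-out after 16 h compound exposure at 37 C with human liver microsomes and NADPH, each 0.5 mg/mL final.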

Assay [7] in a line: p53 small molecule agonists, cell-based qHTS assay with rat liver microsomes (AID 1963578). The method, boiled down: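 Cells carrying a p53 response element–beta-lactamase reporter were plated and rested 5 h, then dosed with compound in DMSO plus rat liver microsomes and NADPH, each at 0.5 mg/mL final. After 16 h at 37 C, LiveBLAzer substrate was added for 2 h.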
The nature of assay [8]: p53 small molecule agonists, cell-based qHTS assay with human liver microsomes: qHTS cell viability counter screen (AID 1963579). Also: nearly all actives have a fitted effect of over 45% in size. A digest of the protocol: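 Cytotoxicity counter screen: p53RE-bla, 4,000 cells/well; 5 h settle, 37 C/5% CO2; cpd + HLM 0.5 mg/mL + NADPH 0.5 mg/mL (final); 16 h, 37 C; CellTiter-Glo, 30 min RT, luminescence.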
Assay [9] is described as follows: p53 small molecule agonists, cell-based qHTS assay with rat liver microsomes: qHTS cell viability counter screen (AID 1963580). Also: nearly all actives have a fitted effect of over 45% in size. The method, boiled down:
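Rat liver microsome (0.5 mg/mL final) and NADPH (0.5 mg/mL final) co-incubation with compounds for 16 h at 37 C on HCT-116 p53RE-bla cells; cytotoxicity taken from intracellular ATP luminescence.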

Assay [10] is described as follows: p53 small molecule agonists, cell-based qHTS assay (AID 1963582; active = well fitted activation curve with a large enough effect in the signal ratio in the repeat runs, not every such curve was filed as active; the % refers to the signal ratio). The method, boiled down:
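16 h compound exposure (37 C) of p53 response element–bla cells, preceded by 5 h recovery at 37 C/5% CO2; read-out via LiveBLAzer B/G FRET substrate, 2 h RT, fluorescence intensity.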

Assay [11] concerns the target 5-hydroxytryptamine receptor 2A (Homo sapiens) (UniProt P28223). In words: 5-hydroxytryptamine receptor 2A (HTR2A) small molecule antagonists, cell-based qHTS assay (AID 1963586). Also: nearly all actives have a fitted effect of over 45% in size. The method, boiled down:
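CHO cells stably expressing human HTR2A were plated for 18 h at 37 C, then loaded with calcium dye for 1 h. Compounds were preincubated 5 min at room temperature before DOI (4 nM solution) was added. Kinetic fluorescence was read for 3 min.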

Assay [12] has the same target. In words: 5-hydroxytryptamine receptor 2A (HTR2A) small molecule agonists, cell-based qHTS assay (AID 1963587). Also: nearly all actives have a fitted effect of over 30% in size. A digest of the protocol:
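Kinetic calcium-flux fluorescence (2 min, 1 sec intervals) after compound addition in agonist mode. HTR2A-CHO cells were cultured 18 h, then dye-loaded 1 h at 37 C.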

In assay [13] the target is Muscarinic acetylcholine receptor M1 (Homo sapiens) (UniProt P11229). In words: Cholinergic receptor muscarinic 1 (CHRM1) small molecule antagonists, cell-based qHTS assay (AID 1963588). Also: nearly all actives have a fitted effect of over 40% in size. A digest of the protocol:
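Compounds were tested at 15 concentrations in three independent runs. Dye-loaded CHRM1-CHO cells were exposed 5 min at room temperature before stimulation by acetylcholine added at 50nM. Intracellular calcium was read kinetically on FDSS for 3 min.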

Assay [14] shares this target. As to the kind of experiment: Cholinergic receptor muscarinic 1 (CHRM1) small molecule agonists, cell-based qHTS assay (AID 1963589). Also: nearly all actives have a fitted effect of over 35% in size. The method, boiled down:
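Homogeneous fluorescence calcium flux, agonist mode. Human M1-expressing CHO cells; compound dosed at 15 concentrations, three independent runs; signal sampled every 1 sec.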

A short description of assay [15]: cAMP Responsive Elements (CRE) small molecule agonists, cell-based qHTS assay (AID 1963590). A digest of the protocol:
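HEK 293T cells stably bearing CRE-bla were plated at 2,000 cells per well and rested 18 h. Compounds, positive controls or DMSO were added for 3 h at 37 C. LiveBLAzer B/G substrate was then loaded for 2 h at room temperature.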

Assay [16] can be described thus: cAMP Responsive Elements (CRE) small molecule antagonists, cell-based qHTS assay (AID 1963591; active = well fitted inhibition curve with a large enough effect in the signal ratio in the repeat runs, not every such curve was filed as active; the % refers to the signal ratio). A digest of the protocol: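 First, CRE-bla HEK293T cells settled 18 h at 37 C. Next, compound and 0.25 uM final NKH477 were applied for 3 h. Last, LiveBLAzer B/G substrate was loaded for 2 h at room temperature.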
The target of assay [17] is Beta-2 adrenergic receptor (Homo sapiens) (UniProt P07550). In words: Adrenergic beta2 receptor (ADRB2) small molecule antagonists, cell-based qHTS assay (AID 1963592). Also: series mostly up to about 92 µM; nearly all actives have a fitted effect of over 50% in size. The method, boiled down: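 Assay format: CHO-ADRB2 cells, 18-20hr seeding at 37C/5% CO2, then compound plus 1nM isoproterenol agonist mix for 0.5hr RT. Homogeneous time-resolved fluorescence cAMP detection after 1hr, expressed as 665/615 nm ratio.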
Sequence of Beta-2 adrenergic receptor (Homo sapiens) (P07550 whole entry, looked up): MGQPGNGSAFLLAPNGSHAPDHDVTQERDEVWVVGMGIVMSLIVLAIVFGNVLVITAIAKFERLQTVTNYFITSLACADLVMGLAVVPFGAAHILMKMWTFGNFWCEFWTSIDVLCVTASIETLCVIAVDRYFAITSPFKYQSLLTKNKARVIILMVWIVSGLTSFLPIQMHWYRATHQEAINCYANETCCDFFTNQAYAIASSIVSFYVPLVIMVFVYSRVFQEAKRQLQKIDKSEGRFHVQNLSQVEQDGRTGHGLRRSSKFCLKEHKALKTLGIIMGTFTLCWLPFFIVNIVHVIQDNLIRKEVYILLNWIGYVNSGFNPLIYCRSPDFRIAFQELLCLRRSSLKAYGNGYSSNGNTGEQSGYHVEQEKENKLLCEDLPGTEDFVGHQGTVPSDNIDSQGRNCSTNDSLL

Assay [18] addresses D(2) dopamine receptor (Homo sapiens) (UniProt P14416). In words: Dopamine D2 receptor (DRD2) small molecule agonists, cell-based qHTS assay (AID 1963594). Also: nearly all actives have a fitted effect of over 35% in size. The method, boiled down: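 cAMP accumulation in DRD2-HEK293 cells measured by HTRF after 1 h detection; compounds added 10 min before NKH477 (200nM […]) forskolin-analogue stimulation, 30 min at room temperature, with Ro20-1724 present at 0.1 mM final.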

For assay [19] the target is unchanged. As to the kind of experiment: Dopamine D2 receptor (DRD2) small molecule antagonists, cell-based qHTS assay (AID 1963595; active = well fitted inhibition curve with a large enough effect in the signal ratio in the repeat runs, with a control signal flat; the % refers to the signal ratio). A digest of the protocol:
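HEK293 cells stably expressing DRD2, preincubated with 0.1 mM Ro20-1724 and compounds 10 min, were stimulated with 200 nM NKH477 plus 12 nM quinpirole for 30 min at room temperature; cAMP measured by HTRF (665/620 nm).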
% is scaled to controls: 0 for no effect and ±100 for the full control effect.

Sequence of D(2) dopamine receptor (Homo sapiens) (P14416 whole entry, looked up): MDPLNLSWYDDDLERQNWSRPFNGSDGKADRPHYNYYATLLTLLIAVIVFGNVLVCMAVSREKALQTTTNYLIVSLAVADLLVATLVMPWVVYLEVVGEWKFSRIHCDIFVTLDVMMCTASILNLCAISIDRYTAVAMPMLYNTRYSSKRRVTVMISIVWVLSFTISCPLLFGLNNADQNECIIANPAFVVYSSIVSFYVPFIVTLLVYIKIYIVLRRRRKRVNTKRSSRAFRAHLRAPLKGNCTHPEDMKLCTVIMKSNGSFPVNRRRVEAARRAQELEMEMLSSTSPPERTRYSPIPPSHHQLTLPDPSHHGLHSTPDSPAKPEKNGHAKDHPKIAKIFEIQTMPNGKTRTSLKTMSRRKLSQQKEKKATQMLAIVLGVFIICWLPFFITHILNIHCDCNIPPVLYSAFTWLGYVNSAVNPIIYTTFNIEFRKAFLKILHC
Sequence of Gonadotropin-releasing hormone receptor (Homo sapiens) (P30968 whole entry, looked up): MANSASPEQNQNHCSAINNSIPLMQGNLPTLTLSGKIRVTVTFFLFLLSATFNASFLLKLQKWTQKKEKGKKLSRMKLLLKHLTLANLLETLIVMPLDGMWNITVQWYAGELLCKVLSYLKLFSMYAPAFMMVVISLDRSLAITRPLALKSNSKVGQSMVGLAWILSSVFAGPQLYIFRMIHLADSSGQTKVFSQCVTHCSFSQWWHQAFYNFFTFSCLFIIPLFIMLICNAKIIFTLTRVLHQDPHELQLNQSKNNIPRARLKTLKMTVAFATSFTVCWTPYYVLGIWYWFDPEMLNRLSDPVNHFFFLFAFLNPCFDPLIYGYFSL
Sequence of KiSS-1 receptor (Homo sapiens) (Q969F8 whole entry, looked up): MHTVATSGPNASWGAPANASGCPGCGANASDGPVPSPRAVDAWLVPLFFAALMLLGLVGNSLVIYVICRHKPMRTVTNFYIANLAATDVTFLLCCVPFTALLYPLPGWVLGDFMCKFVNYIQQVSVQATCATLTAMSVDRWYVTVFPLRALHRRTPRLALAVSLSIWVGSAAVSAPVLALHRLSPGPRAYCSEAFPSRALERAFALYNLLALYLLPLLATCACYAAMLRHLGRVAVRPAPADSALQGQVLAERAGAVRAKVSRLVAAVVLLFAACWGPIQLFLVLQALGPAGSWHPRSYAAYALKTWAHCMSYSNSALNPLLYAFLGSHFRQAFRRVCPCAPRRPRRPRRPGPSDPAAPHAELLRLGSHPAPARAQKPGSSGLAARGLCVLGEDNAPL
Sequence of Muscarinic acetylcholine receptor M1 (Homo sapiens) (P11229 whole entry, looked up): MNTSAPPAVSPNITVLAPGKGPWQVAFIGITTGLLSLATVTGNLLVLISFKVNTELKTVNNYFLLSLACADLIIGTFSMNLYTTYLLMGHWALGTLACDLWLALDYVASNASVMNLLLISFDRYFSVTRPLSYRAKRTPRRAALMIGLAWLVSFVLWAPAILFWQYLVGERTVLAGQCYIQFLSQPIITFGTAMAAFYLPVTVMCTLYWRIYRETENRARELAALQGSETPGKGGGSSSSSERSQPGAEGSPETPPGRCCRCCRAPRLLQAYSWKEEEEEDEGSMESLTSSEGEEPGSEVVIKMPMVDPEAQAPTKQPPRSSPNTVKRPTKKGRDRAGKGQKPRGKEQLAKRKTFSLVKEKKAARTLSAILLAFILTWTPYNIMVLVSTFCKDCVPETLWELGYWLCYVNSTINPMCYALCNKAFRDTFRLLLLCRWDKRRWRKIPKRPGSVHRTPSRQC
Sequence of 5-hydroxytryptamine receptor 2A (Homo sapiens) (P28223 whole entry, looked up): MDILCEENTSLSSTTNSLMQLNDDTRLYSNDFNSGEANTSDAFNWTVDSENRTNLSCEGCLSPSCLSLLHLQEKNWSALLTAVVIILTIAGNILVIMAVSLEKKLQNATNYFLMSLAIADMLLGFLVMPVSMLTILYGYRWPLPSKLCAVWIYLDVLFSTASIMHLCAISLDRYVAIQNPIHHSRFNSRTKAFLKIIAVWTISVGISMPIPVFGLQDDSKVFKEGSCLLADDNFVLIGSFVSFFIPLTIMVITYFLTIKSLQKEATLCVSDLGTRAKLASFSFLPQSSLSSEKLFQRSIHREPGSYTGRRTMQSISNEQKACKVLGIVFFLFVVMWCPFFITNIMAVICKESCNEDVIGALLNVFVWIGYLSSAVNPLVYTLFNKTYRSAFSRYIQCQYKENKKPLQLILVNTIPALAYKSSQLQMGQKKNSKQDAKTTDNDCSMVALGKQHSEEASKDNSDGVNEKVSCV

Consider `CCCC=O`, for which the Potency entry in assay [1], in [2], in assay [3], in [4], in assay [5] and in assay [6] was “inactive” in each case. The Potency entry in assay [7], in [8], in [9], in assay [10], in [11] and in assay [12] was “inactive” throughout. Further, the Potency entry in assay [13], in assay [14], in assay [15], in assay [16], in [17] and in assay [18] was “inactive” throughout.

Turning to `NS(=O)(=O)c1ccccc1OC(F)(F)F`, the Potency entry in assay [1], in assay [2], in assay [3], in assay [4], in [5] and in assay [6] was “inactive” in each case. Moreover, the Potency result in assay [7], in [8], in [9], in assay [10], in assay [11] and in assay [12] was “inactive” in each case. Moreover, the Potency entry in assay [13], in [15], in [16], in assay [17], in [18] and in [19] was “inactive” each time.

`CCCCCCCCCCCC(=O)OC[C@@H](O)[C@H]1OC[C@H](OCCO)[C@H]1OCCO`: the Potency result in [1], in [3], in [4], in [5], in assay [6] and in [7] was “inactive” each time. Besides, the Potency result in assay [8], in [9], in [10], in assay [11], in assay [12] and in assay [13] was “inactive” in each case. Also, the Potency entry in assay [15], in [16], in [17], in assay [18] and in assay [19] was “inactive” each time. Also, in assay [2], the Potency was 23.7 µM (active).

With `N=C(N)c1ccc2cc(OC(=O)c3ccc(N=C(N)N)cc3)ccc2c1`, the Potency result in assay [1], in assay [2], in [3], in assay [4], in assay [5] and in assay [6] was “inactive” each time. The Potency result in [7], in assay [8], in assay [9], in assay [10], in [11] and in assay [12] was “inactive” each time. Also, the Potency entry in assay [13], in assay [14], in [15], in [16], in assay [18] and in assay [19] was “inactive” throughout.

In the case of `COCC(C)OC(C)=O` (configuration not stated), the Potency result in assay [1], in [2], in assay [3], in assay [4], in assay [5] and in [6] was “inactive” throughout. The Potency result in assay [7], in [8], in assay [9], in assay [10], in assay [11] and in assay [12] was “inactive” in each case. Further, the Potency result in [13], in assay [14], in [15], in assay [16], in assay [17] and in assay [18] was “inactive” each time. Moreover, in [19], the Potency entry is “inactive”.

Regarding `N[C@H](C(=O)O)c1ccc(O)cc1`, the activity change, negative = cytotoxicity in assay [1] is 7.62% [at 19 µM]; in [8] it was 0.34% [at 13.5 µM]; in assay [9], 4.85% [at 13.5 µM]. Moreover, the activity, positive = activation in assay [2] is 16.5% [at 19 µM]. Also, in [3], the activity change is -1.58% [at 11.8 µM, hits give high values]. In addition, the activation is 3.74% [at 15.8 µM] in assay [4]; 0.205% [at 11.8 µM] in assay [5]; 0.205% [at 13.5 µM] in assay [6]; 0.317% [at 13.6 µM] in assay [7]; -1.96% [at 13.5 µM] in assay [10]; -0.912% [at 15.9 µM] in assay [12]. Also, the activation in [14] is 0.717% [at 15.8 µM]; in assay [15] it was -0.179% [at 19 µM]. Further, the activity, negative = inhibition in assay [11] is 57.4% [at 12.7 µM]; in assay [13], 8.36% [at 12.6 µM]. Besides, the results for the activity change, negative = inhibition in [16], in assay [17] and in assay [19] were 0.811% [at 18.9 µM], -0.335% [at 19 µM] and 7.69% [at 18.9 µM], respectively.

Turning to `Nc1ccc2c(S(=O)(=O)O)cccc2c1S(=O)(=O)O`, the Potency result in [1], in assay [2], in [3], in assay [4], in assay [5] and in assay [6] was “inactive” throughout. Also, the Potency result in assay [7], in assay [8], in assay [9], in [10], in [11] and in [12] was “inactive” throughout. Besides, the Potency result in assay [13], in [15], in assay [16], in [17], in assay [18] and in assay [19] was “inactive” throughout.
